High-throughput results: PubChem, National Center for Advancing Translational Sciences (NCATS)
Pf growth 48h – P. falciparum growth inhibition at 48 hours (one generation) | Potency, µM (highest dose often 28.7 µM), for inactives: top-dose activity change, negative = inhibition, usual class: inhibitors | P. falciparum luciferase growth in erythrocytes, 48 h | AID 504832 | actives 5.9% (n = 310,000); note: potency is the fitted concentration of half-maximal effect; % is set by controls: 0 for no effect and ±100 for the full control effect
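Erythrocytes infected with P. falciparum carrying an integrated firefly luciferase reporter (2% hematocrit, 0.1% parasitemia final) were exposed to compounds in RPMI 1640 with 0.5% Albumax at 37 C, 5% CO2. Growth inhibition was scored as reduced luminescence.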
Pf growth 96h – P. falciparum growth inhibition at 96 hours | actives 6.9% (n = 320,000) | P. falciparum luciferase reporter growth, 96 h | AID 504834 | Potency, µM (series often up to 28.7 µM), inactives show at the top dose activity change, negative = inhibition, usual class: inhibitors; note: potency is the fitted concentration of half-maximal effect; % is set by controls: 0 for no effect and ±100 for the full control effect
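Parasite growth measured via integrated firefly luciferase reporter in P. falciparum. Infected erythrocytes at 2% hematocrit, 0.05% parasitemia final were treated 96 hours at 37 C under 5% CO2, and luminescence was read.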
HCMV inh – human cytomegalovirus inhibition; HFF cells, HCMV-luciferase reporter, 72 h; stronger effect = lower value; activity change, negative = inhibition, % at 57.5 µM; actives 4.5% (n = 410,000); in the data active = activity change below about -60%; inconclusive = no clear call, values can overlap the other calls; inactive = above about -39%; note: % is set by controls: 0 for no effect and ±100 for the full control effect
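Screen run at 2 compound doses on HFFs infected with reporter HCMV, MOI 1 PFU/cell. Luciferase activity from cell lysates at 72 h post infection gave inhibition relative to buffer-only and Salinomycin wells.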
Shiga toxin inh – inhibitors of Shiga toxin in Vero cells; Vero cells, Shiga toxin protein synthesis inhibition reporter; actives 9.2% (n = 290,000); inhibition, % at 38.7 µM; AID 2315; in the data active = inhibition mostly above about 28%, no sharp cut-off; inactive = mostly below about 43%; note: 0% is about no effect
Cycloheximide cs – counter-screen for Shiga toxin inhibitors: cycloheximide protein synthesis inhibition. cell reporter, cycloheximide protein synthesis inhibition counterscreen. max response, %. actives 12% (n = 300,000); in the data active = max response mostly above about 13%, no sharp cut-off; inactive = mostly below about 14%; note: read at 38.3 µM for the half of the compounds with a filed dose; 0% is about no effect
* = called active by the depositor. This is a sample that favours compounds with a hit; in the whole collection about 20% have one here. Unless noted, calls come from the whole dose curve; as a rule, active = well fitted inhibition curve with a large enough effect; inconclusive = small, poorly fitted or top-dose-only effect, or another doubt; inactive = no such curve, though single readings can be large or run the other way.

How did CC(=O)c1c(C)[nH]c(C(=O)COC(=O)Cc2ccccc2F)c1C do in these assays?
HCMV inh: 42

Results for S=C(Nc1ccccc1)Nc1ccc(OCc2ccccc2)cc1 ?
Pf growth 48h: 42%; Pf growth 96h: -5%; HCMV inh: 0; Shiga toxin inh: 12; Cycloheximide cs: 1

How did COc1cc2c(cc1OC)CN(c1nc(CN3CCOCC3)nc3sc4c(c13)CCCC4)CC2 do in these assays?
Pf growth 48h: 9.3µM*; Pf growth 96h: 1.7µM*; HCMV inh: 1; Shiga toxin inh: -11; Cycloheximide cs: -1

Results for COc1ccc(-c2cc(C(=O)N3CCCCC3)c3ccccc3n2)cc1OC ?
Pf growth 48h: inconclusive; Pf growth 96h: inconclusive; HCMV inh: 2; Shiga toxin inh: -1; Cycloheximide cs: 13

Results for Cc1cccc(C)c1NC(=O)CN(C)C(C)C(=O)Nc1ccccc1-c1ccccc1 (centres undefined) ?
Pf growth 48h: inconclusive; Pf growth 96h: inconclusive; HCMV inh: -7; Shiga toxin inh: -19; Cycloheximide cs: -2

How did FC(F)Oc1ccccc1/C=N/n1cnc2ccccc21 do in these assays?
Pf growth 48h: 65%; Pf growth 96h: 76%; HCMV inh: 26; Shiga toxin inh: 116*; Cycloheximide cs: 50*

How did COc1ccc(-n2cnc(N)c2C(=O)c2cccc([N+](=O)[O-])c2)cc1 do in these assays?
Pf growth 48h: -15%; Pf growth 96h: 288%; HCMV inh: -67*; Shiga toxin inh: -13; Cycloheximide cs: -7

Results for CC(NC(=O)c1cc2ccccn2n1)c1ccccc1 (centres undefined) ?
HCMV inh: -3

What do the screens show for `CCOc1ccc(S(=O)(=O)NC(C)C)cc1C(N)=O`?
Pf growth 48h: 23%; Pf growth 96h: inconclusive; HCMV inh: inconclusive; Shiga toxin inh: 2; Cycloheximide cs: -2

Results for Cc1cc(C)nc(/N=C(\N)Nc2ccc(OCCC(C)C)cc2)n1 ?
Pf growth 48h: 10µM*; Pf growth 96h: inconclusive; HCMV inh: inconclusive; Shiga toxin inh: -7; Cycloheximide cs: 0

Results for Cc1ccc(S(=O)(=O)N2CCN(C(=O)CCn3nc(C)c(C)c3C)CC2)cc1C ?
Pf growth 48h: -1%; Pf growth 96h: 92%; HCMV inh: -10; Shiga toxin inh: -14; Cycloheximide cs: -3

How did COc1ccc(-c2cn(Cc3ccc([N+](=O)[O-])cc3)nn2)cc1 do in these assays?
Pf growth 48h: 13%; Pf growth 96h: 41%; HCMV inh: 80; Shiga toxin inh: 24*; Cycloheximide cs: 10

What do the screens show for `CN1CCN(C(=O)C2CC(c3ccc(F)cc3)=NO2)CC1` (centres undefined)?
Pf growth 96h: inconclusive; HCMV inh: 28; Shiga toxin inh: 34; Cycloheximide cs: 15

What do the screens show for `O=C(c1nc2ccccc2s1)N1CCN(c2ccccn2)CC1`?
Pf growth 48h: 38%; Pf growth 96h: -6%; HCMV inh: 93; Shiga toxin inh: 29*; Cycloheximide cs: 21*

What do the screens show for `Cc1nc(C)c(-c2ccc(SCC(=O)Nc3cccc(C)c3C)nn2)s1`?
HCMV inh: 38

How did CCCCCCN(C(=O)CCCCCN1C(=O)NC(c2ccc(-c3ccccc3)cc2)C(C(=O)OCc2ccccc2)=C1C)C(C)C(=O)NCCCC (centres undefined) do in these assays?
Pf growth 48h: inconclusive; Pf growth 96h: 4.7µM*; HCMV inh: 42; Shiga toxin inh: 9; Cycloheximide cs: -2

Results for COc1ccc2[nH]cc(CCN=C3SCC(=O)N3C)c2c1 ?
Pf growth 96h: 12µM*; HCMV inh: 8; Shiga toxin inh: 36; Cycloheximide cs: 16

Results for CC(=O)Nc1ccc(C(=O)OCc2ccc(F)cc2)cc1 ?
Pf growth 48h: inconclusive; Pf growth 96h: 3%; HCMV inh: -26; Shiga toxin inh: 35; Cycloheximide cs: 12

What do the screens show for `C[C@H]1CN([C@@H](C)CO)C(=O)CCCn2nncc2CO[C@H]1CN(C)S(=O)(=O)c1ccc(C#N)cc1`?
HCMV inh: 22

Results for CC1CCCC(C)N1/N=C/C=C/c1ccccc1[N+](=O)[O-] (centres undefined) ?
Pf growth 48h: 0%; Pf growth 96h: 20%; HCMV inh: 2; Shiga toxin inh: 69*; Cycloheximide cs: 38*
